Reference: PMC4336329 (PLoS ONE, 2015)
Hit rate of the full screen: of about 310,000 compounds, about 14,000 (4.5%) showed an effect of 50% or more. The effect is printed as a negative number. For the sample, strong results were picked, then their nearest neighbours and some compounds at random.

These molecules were tested against human ether-à-go-go-related gene (hERG) potassium channel (human, UniProt Q12809) (assay: primary screen, population patch clamp on CHO cells stably expressing hERG; higher = less effect of the substance).
human ether-à-go-go-related gene (hERG) potassium channel, sequence (Q12809 whole entry, looked up): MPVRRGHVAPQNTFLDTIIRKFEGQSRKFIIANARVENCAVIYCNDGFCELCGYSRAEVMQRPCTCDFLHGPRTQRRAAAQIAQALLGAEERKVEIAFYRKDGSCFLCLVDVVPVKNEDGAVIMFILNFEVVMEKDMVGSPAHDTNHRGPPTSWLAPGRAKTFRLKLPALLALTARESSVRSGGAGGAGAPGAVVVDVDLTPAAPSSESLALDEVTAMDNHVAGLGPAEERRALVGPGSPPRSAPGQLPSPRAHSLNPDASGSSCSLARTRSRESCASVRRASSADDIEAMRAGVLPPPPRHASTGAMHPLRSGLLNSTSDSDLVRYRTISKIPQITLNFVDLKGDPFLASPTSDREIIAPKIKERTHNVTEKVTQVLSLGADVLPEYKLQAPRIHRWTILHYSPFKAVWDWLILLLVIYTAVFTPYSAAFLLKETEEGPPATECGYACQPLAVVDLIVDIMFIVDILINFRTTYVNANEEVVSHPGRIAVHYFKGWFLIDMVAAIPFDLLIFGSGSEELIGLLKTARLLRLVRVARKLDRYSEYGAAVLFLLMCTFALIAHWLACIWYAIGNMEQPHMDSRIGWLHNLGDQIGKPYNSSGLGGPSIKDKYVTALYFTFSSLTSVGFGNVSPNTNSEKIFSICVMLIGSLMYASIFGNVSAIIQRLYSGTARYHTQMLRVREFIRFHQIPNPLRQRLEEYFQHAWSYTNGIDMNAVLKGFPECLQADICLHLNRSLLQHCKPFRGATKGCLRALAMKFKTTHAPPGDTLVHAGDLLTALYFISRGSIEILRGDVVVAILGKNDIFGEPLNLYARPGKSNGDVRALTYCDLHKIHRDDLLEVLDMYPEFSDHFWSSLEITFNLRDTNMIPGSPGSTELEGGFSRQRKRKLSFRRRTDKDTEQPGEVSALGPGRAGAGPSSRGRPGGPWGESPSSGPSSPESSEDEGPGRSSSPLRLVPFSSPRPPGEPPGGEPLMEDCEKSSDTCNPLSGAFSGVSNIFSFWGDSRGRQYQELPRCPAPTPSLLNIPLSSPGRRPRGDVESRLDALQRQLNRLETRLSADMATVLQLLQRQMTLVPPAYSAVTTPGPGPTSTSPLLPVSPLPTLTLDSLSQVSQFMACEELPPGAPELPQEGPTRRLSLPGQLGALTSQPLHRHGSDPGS
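Also: peak tail current of the secondary pulse compared with the same well before compound.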

Row | Compound | hERG current change (%, negative = inhibition) at 10uM [%]
1 | COc1ccc(OC)c(Nc2nc(C)nc3c2oc2ccccc23)c1 | 5.02
2 | Cc1cccc(C(=O)N/C(=C\c2ccco2)C(=O)N2CCCC2)c1 | -18.6
3 | COc1cc(-c2nc3ccccn3c2NCC2CCCO2)ccc1O (stereo not drawn) | -17.9
4 | Cc1cc(C)c(S(=O)(=O)N(CC(=O)NCc2cccnc2)C2CCCCC2)c(C)c1 | -37.4
5 | COc1ccc(/C=N/NC(=O)c2cccc(OC(F)(F)C(F)F)c2)c(OC)c1OC | -3.77
6 | Cc1c(Cl)cccc1NC(=S)N(CCCN1CCOCC1)Cc1ccco1 | -43.9
7 | O=C(c1ccccc1)N1CCN(C(=S)NCc2ccc3c(c2)OCO3)CC1 | -59.4
8 | CC(=O)c1ccc(NC(=O)C(C)NCc2ccccc2Cl)cc1 (stereo not drawn) | -0.834
9 | COc1cccc(NC(=O)CSc2nc3ccccc3c(=O)n2CCCC(=O)N2CCCC2)c1 | -67.3
10 | O=C(O)CN1CCN(c2ncc(C(F)(F)F)cc2Cl)CC1 | 11.6
11 | CCCCC1=CC2=CC(=O)C(C)(OC(=O)CC)C(=O)C2=CN1C1CCCCC1 (stereo not drawn) | -38
12 | CCN1CCN(C(c2cccs2)C(C)NC(=S)Nc2cc(C)ccc2C)CC1 (stereo not drawn) | -68.5
13 | Oc1ccc(C(=S)N2CCN(Cc3ccccc3)CC2)cc1 | -5.46
14 | COc1ccc(C(=O)N(C)Cc2ccccc2)cc1Br | -8.29
15 | Cc1cc(=O)[nH]c(SCC(=O)NCCC2=CCCCC2)n1 | 28.2
16 | NC(=S)N/N=C/c1ccc([N+](=O)[O-])cc1 | -8.06
17 | O=C(CN1CCOCC1)Nc1c(C(=O)C2CC2)oc2ccccc12 | -6.8
18 | CCN1CCN(c2ncnc3scc(-c4ccc(OC)cc4)c23)CC1 | -54.6
19 | O=C(CN1CCCCCC1)Nc1ccc(S(=O)(=O)N2CCCCC2)cc1 | -38.7
20 | CCCN(CCC)CCCNC(=O)Cn1cnc2sc(C)c(S(=O)(=O)N3CCCCC3)c2c1=O | 9.2
21 | C=C1C(=O)[C@@]23[C@H](O)C[C@@H]4C(C)(C)CC[C@H](O)[C@]4(C)[C@@H]2C[C@H](O)[C@@H]1[C@H]3O | -0.141
